Most compounds without a hit are left out; they make up all but 19% or so of the library.
TDP1 cell CPT = qHTS for Inhibitors of human tyrosyl-DNA phosphodiesterase 1 (TDP1): qHTS in cells in presence of CPT; chicken DT40 Tdp1-/-;hTDP1 cells + 20 nM CPT, ATP luminescence, 48 h; 12% of 420,000 active; Potency, µM (series often up to 46.2 µM), for inactives: top-dose activity change, negative = growth inhibition, usual class: inhibitors; also: nearly all actives have a fitted effect of over 55% in size
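Cell growth measured by CellTiter-Glo luminescence after a minimum 48 h, 37 C compound exposure with 20 nM CPT in Tdp1-knockout DT40 cells stably expressing hTDP1, seeded 400/well; qHTS titration format.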
KB-3-1 cytotox = qHTS assay for MDR1-selective chemotherapeutics: Primary screen using the parental adenocarcinoma cell KB-3-1. KB-3-1 viability, CellTiter-Glo ATP luminescence, 72 h. Potency, µM (titrated, usually from 46.1 µM), hits mostly cytotoxic. 1.4% of 400,000 active; also: nearly all actives have a fitted effect of over 60% in size
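72 h, 37 °C compound treatment of KB-3-1 parental cells; CellTiter-Glo added, 10 min, luminescence read. Data corrected against DMSO-only plates and normalized before curve fitting.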
TDP1 cell noCPT = qHTS for Inhibitors of human tyrosyl-DNA phosphodiesterase 1 (TDP1): qHTS in cells in absence of CPT; 15% of 420,000 active; Potency, µM (doses to about 46.2 µM), for the others: top-dose activity change, negative = growth inhibition, most hits filed as inhibitors; AID 686978, 2013; DT40 Tdp1-/- hTDP1 cells, no CPT, ATP luminescence, 48 h; also: nearly all actives have a fitted effect of over 55% in size
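Cells were dispensed at 400 per well, compounds added by pin tool, plates incubated ≥48 hr at 37 °C, then CellTiter-Glo added for 30 min at room temperature before luminescence reading. Line: DT40 Tdp1-/- complemented with hTDP1; camptothecin omitted.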
KB-V1 MDR tox = qHTS assay for MDR1-selective chemotherapeutics: Primary screen using the drug-selected MDR subline cells KB-V1; 3.4% of 400,000 active; AID 1347076, 2019; Potency, µM (doses to about 46.1 µM), usual class: cytotoxic; KB-V1 MDR cells viability, CellTiter-Glo, 72 h; also: nearly all actives have a fitted effect of over 60% in size
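Cells of the MDR subline KB-V1 are plated, dosed with compound at multiple concentrations, and incubated 72 h at 37 degrees C; CellTiter-Glo is then added and luminescence read after 10 min.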
HT1080 IDH1KD tx = qHTS for induction of synthetic lethality in tumor cells producing 2HG: qHTS for the HT-1080-IDH1KD cell line | HT-1080 IDH1 knockdown viability, ATP luminescence, 48 h | Potency, µM (titrated, usually from 46.1 µM), without a hit: at the top dose activity, negative = toxicity, usual class: cytotoxic | 2% of 360,000 active;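 also: 0% = DMSO wells and -100% = cell-free medium wells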
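In this qHTS, HT-1080 cells depleted of IDH1 are exposed for 48 h at 37 °C to compound titrations. Toxicity is scored from CellTiter-Glo luminescence, with DMSO as full viability and medium alone as none.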
HT1080-NT tox = qHTS for induction of synthetic lethality in tumor cells producing 2HG: qHTS for the HT-1080-NT fibrosarcoma cell line; HT-1080-NT fibrosarcoma viability, CellTiter-Glo ATP luminescence, 48 h; Potency, µM (doses to about 46.1 µM), for inactives: top-dose activity, negative = less viability, actives largely listed as cytotoxic; 1.6% of 360,000 active;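 also: NT is the 2HG producing partner of a matched IDH1 knockdown line; 0% = DMSO-treated cells and -100% = media-only wells without cells; nearly all actives have a fitted effect of over 55% in size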
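Toxicity toward the 2HG-producing NT line was scored as %Activity, normalised to DMSO and no-cell wells, from CellTiter-Glo luminescence after 48 hours' treatment.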
* marks the source's active call; other numbers are inactive results; i = inactive; ? = inconclusive; nt = no result given. Calls follow the shape of the dose curve; as a rule, active = well fitted curve in the direction sought with a large enough effect; inconclusive = small, poorly fitted or top-dose-only effect, or another doubt; inactive = no such curve, though single readings can be large; an effect the other way counts as inactive or inconclusive. Unless noted, % is scaled to controls: 0 for no effect and ±100 for the full control effect; potency is read from the fitted curve at half-maximal effect.

SMILES | TDP1 cell CPT | KB-3-1 cytotox | TDP1 cell noCPT | KB-V1 MDR tox | HT1080 IDH1KD tx | HT1080-NT tox
Cc1cc[n+](CC#N)cc1 | -10% | ? | 2% | ? | nt | nt
CC1CCC(CN2C(Nc3ccccc3)=NC[C@@H]2C)CC1 (stereo partly drawn) | 18µM* | i | ? | i | 5% | 11%
CS(=O)(=O)c1ccc(C(=O)Nc2ccc(-c3nc4ccccc4[nH]3)cc2)cc1 | ? | i | ? | i | 1% | -2%
COc1ccc(C(=O)N(Cc2sccc2C)C2CCS(=O)(=O)C2)cc1Cl (stereo not drawn) | ? | nt | 18µM* | nt | nt | nt
CCOC(=O)C1=C(Nc2ccccc2)CC(C)(O)C(C(=O)OCC)C1c1ccc(Cl)cc1 (stereo not drawn) | ? | ? | ? | 21µM* | -8% | -7%
CCC(=NCCc1c(C)[nH]c2ccc(C)cc12)C1=C(O)CC(c2ccccc2)CC1=O (stereo not drawn) | 0.58µM* | 0.73µM* | 0.82µM* | i | 1.3µM* | ?
CC(C)(C)c1ccc(S(=O)(=O)N2CCC(NC(=O)c3ccco3)CC2)cc1 | 13% | i | -14% | i | 0% | 0%
COc1cc(OC)c(NC(=O)N2CCc3cc(OC)c(OC)cc3C2CC(=O)O)cc1Cl (stereo not drawn) | 15µM* | nt | 8.2µM* | nt | nt | nt
Cc1nc2ccn(Cc3cccs3)c(=O)c2cc1C(=O)NCc1ccccc1 | -11% | nt | -18% | nt | nt | nt
N#C/C(=C\C1=C(N2CCOCC2)C(=C\c2ccc(Cl)cc2)/CC1)C(=O)Nc1ccccc1F | 16µM* | i | 12µM* | i | 13% | 10%
CCC1CCCCN1C(=O)CSc1n[nH]c(-c2ccccc2)n1 (stereo not drawn) | ? | i | ? | i | nt | nt
Cc1ccc(CC(C(=O)O)C(C)C(=O)Nc2ccc(F)cc2)cc1 (stereo not drawn) | -4% | i | 4% | i | -3% | 0%
O=C(c1cc(=O)c2ccccc2o1)N1CCCc2ccccc21 | 2% | i | 5% | i | -3% | -12%
Cc1ccc(F)cc1C(=O)N1CCCCC1c1cc(C(=O)NCc2ccccc2)no1 (stereo not drawn) | 13µM* | i | ? | i | 3% | 6%
Cc1ccc(C(O)c2ncc(-c3cccc(C(F)(F)F)c3)[nH]2)cc1 (stereo not drawn) | ? | i | 18µM* | i | -29% | -29%
CCCS(=O)(=O)NC(=O)C1(C)CCN(C(=O)c2ccc(F)c(C)c2)C1 (stereo not drawn) | -45% | i | -4% | i | 3% | ?
Cc1ccccc1OCC(=O)NNC(=O)C1CCN(c2ncnc3sc(C)c(C)c23)CC1 | 23µM* | ? | 26µM* | ? | -7% | -9%
Cc1nn(Cc2ccccc2Cl)c(C)c1C(=O)N(C)CC(=O)Nc1cccc(F)c1 | ? | i | 16µM* | ? | -7% | -1%
CC1=C(C(=O)Nc2cc(C(=O)NCc3ccccc3)ccc2C)SCCO1 | ? | i | ? | 21µM* | ? | ?
Cc1nn(CC(=O)Nc2cc(S(=O)(=O)N(C)C)ccc2Cl)c(C)c1[N+](=O)[O-] | -19% | i | -22% | 21µM* | -3% | 8%
Cc1nnc(NC(=O)c2cccc(S(=O)(=O)N(C)c3cccc(Cl)c3)c2)s1 | 3% | i | -3% | i | 3% | 2%
O=C(OCc1ccccc1)N1CCOCCN(C(=O)OCc2ccccc2)CCOCC1 | 26µM* | i | 26µM* | ? | -4% | -3%
COC(=O)c1ccc(Oc2cc(C)nc(NCc3ccccc3)n2)cc1 | -29% | i | ? | i | -4% | 2%

Source: PubChem
